For the first experiment, the target named is T1, ETS1 (UniProt P14921).
T1 sequence: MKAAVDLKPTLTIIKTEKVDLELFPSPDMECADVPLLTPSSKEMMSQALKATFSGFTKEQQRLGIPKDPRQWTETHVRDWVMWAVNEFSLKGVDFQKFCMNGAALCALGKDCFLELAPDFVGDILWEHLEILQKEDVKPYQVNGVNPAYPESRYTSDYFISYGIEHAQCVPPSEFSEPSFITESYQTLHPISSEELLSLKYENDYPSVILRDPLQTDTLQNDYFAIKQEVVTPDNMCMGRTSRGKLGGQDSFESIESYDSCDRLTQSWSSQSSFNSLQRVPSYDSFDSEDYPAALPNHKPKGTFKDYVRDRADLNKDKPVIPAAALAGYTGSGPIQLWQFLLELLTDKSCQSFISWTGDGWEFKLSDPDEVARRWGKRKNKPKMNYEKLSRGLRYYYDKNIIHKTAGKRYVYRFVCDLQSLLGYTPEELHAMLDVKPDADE
Put plainly: ETS1 binding intensity (PBM fluorescence), ETS1 alone (arbitrary fluorescence units); higher = stronger binding. The conditions noted are these: ETS1 concentration 1 nM; RUNX1 concentration 0 nM.
RUNX1, sequence (Q01196 whole entry): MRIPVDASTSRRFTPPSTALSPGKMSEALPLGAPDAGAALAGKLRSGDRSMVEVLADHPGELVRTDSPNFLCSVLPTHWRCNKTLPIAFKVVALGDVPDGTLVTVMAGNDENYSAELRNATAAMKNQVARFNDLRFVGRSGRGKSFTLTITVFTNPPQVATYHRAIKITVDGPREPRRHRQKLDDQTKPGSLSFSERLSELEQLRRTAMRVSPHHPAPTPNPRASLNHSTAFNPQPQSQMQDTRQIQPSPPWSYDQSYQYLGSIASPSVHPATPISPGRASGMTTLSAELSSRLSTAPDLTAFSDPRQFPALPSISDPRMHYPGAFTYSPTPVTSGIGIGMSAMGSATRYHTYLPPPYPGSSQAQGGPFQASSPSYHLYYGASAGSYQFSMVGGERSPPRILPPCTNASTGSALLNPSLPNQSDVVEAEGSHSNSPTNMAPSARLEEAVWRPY
Sequence CTGGAAACCATTTCCTTTGTGGCCATGAAACAATGG displayed an ETS1 binding intensity of 594. In the case of ATGTGCGTGTGCACAGGAAAACCACTGCCAGTATTT, the ETS1 binding intensity was found to be 756.

In turn, CGTTTGCCTATCTTCCTCCCCACAGAAGCACTCCAT gave an ETS1 binding intensity of 453. On the same count and under the same terms, then GGCTTGCCAAGAGGAAATTTGAAGCCACAATAACAT, with 808; and GAAAGGGTTCATCCAGGAAACCACAACCCAGTGCCG, with 808; and CACTTCCGGGTCGTCAGCTCAGTTCTGCGGTTTCTG, with 1030. On the same count and under the same terms, the value for GAAGCTCCCCAAACAGGATGTGGTTAGGGAGAGGGG was 8040. On the same count and under the same terms, then AGTTTCTCCAGGAAGCGCTGAGGTTTTCTCAGAAGT, with 763; and CCCCGTTACGCCCATCCGGCTCCCGCATAGGGCGTC, with 442; and TAACCCGGAGCGGAAGGATCCCGCAGCGTGTGCGTA, with 681. As for GTTTCAGTATTTCCTGGTGCGGCGTACCACACCTAC, the ETS1 binding intensity amounted to 620. As to TTCTTCCGGCAACTGCTGCTGAGGCTGCGGTGGCGG, the ETS1 binding intensity came to 455. GCGCCCCGTCCTTCCGCAGCCCAACCGCCTCTTCCC had an ETS1 binding intensity of 476.

As to GGTCACATCCTTTCCCTTCTGTGTCTCAGCCGCAGT, the ETS1 binding intensity amounted to 421. As to TGCCGTTTCCGGGTCACCCAGGCAGCTTGTGGCGGC, the ETS1 binding intensity was determined as 528. The same measure, in the same setting: then TAACGCGAGAACTTCCTGCGGGCCACGCCCTCTTTC, with 571.

CAAGCCACTTCCTTTCTTGCTCCCACAACCTGTGTT showed an ETS1 binding intensity of 579. The same measure, in the same setting: then CCCCTTCATCCGCCTCTCTCTCACCGCGCCGCTCCC, with 449. The same measure, in the same setting: the value for GACCTGACAACATCCTGGCGCAGTGGGTTGGCCCTG was 496; that for CTCAGGGTACCAGGATGTGGTTTAGCTTAGGGGTGG was 1840; that for TACCACCTCAGGATGTCTGAACCACATGCAAGCAGG was 439.

In turn, AAGATGCCCCCTTCCGCTGGAAAGCGGTAATGCCCA yielded an ETS1 binding intensity of 724.

In turn, CTGCTGCCGCGAACAGGAAACCACTACAATCAGGAG registered an ETS1 binding intensity of 2840. On the same count and under the same terms, the value for AGCACGCCGGGAAATGGAGTCTCAGGTGGTTTTTAA was 443. Same read-out and setting: the value for GCGCACACATGCTTCCTGTGGTGACTGGGCGCTTCA was 527; that for CTTCCCTTGCCCCGGAAAAGGGCGGTAAGAGGGAGC was 1200; that for GGAAAGCGGAAGAAAAAAGCAAGATGGGACCGCAAG was 445.

ACTGAACAAACCGGATGTGGTTGCCACCTGCAATCT came in with an ETS1 binding intensity of 19800.

GGCTTGATTGAACGAGGATGTGGTTCTTGGGTGGGA returned an ETS1 binding intensity of 686. TAAACCCTGCTTCCTGTCCCTGCGCCCCACAAGGAG had an ETS1 binding intensity of 1290. TGTTTGTTTCCGAAGATTAGCCAGCCTGCGGTAGAG came in with an ETS1 binding intensity of 437. The sequence AGCAGATTTGCTGCAGGAAACCACCGAGTCTCACGG had an ETS1 binding intensity of 1130.

As to AAAGAGAAAGGAAACAAAGTATAGCACCACAGTGAG, the ETS1 binding intensity was 475. AGTTGCTAAGGAAATGACTGCCCGCAGCGCCTGGCC showed an ETS1 binding intensity of 423. On the same count and under the same terms, then GTCTTGTACCCTAGAGGATGTGGTAGCCCTAAATAA, with 1060. On to ACCAGGATGTAGTTTAGCTTAGGGGTGGTTATATCG, for which the ETS1 binding intensity is 603.

With GAAGAAGTCAGGAAATGCTGCCGCAGCAGCCAGCCC, the ETS1 binding intensity was determined as 878.

Take ATCTCCACATCCTCCCCATCGACCGCATGGTTTACC: the ETS1 binding intensity stood at 439. Still for that read-out and setting: then TCAGGGTCAGCAGGAGGAAACCACGCACTACATGCT, with 437.

Another experiment addresses RUNX1 (UniProt Q01196). Put plainly: RUNX1 binding intensity (PBM fluorescence), RUNX1 alone (arbitrary fluorescence units); higher = stronger binding. The conditions noted are these: RUNX1 concentration 2 nM; ETS1 concentration 0 nM. As for the experimental part: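 Cooperative gcPBM on 36-bp genomic probes with neighbouring ETS1 and RUNX1 sites. Recombinant human RUNX1 (2 nM) was incubated alone or with ETS1 (25 nM) and detected with anti-RUNX1 antibody plus Alexa488 secondary. Values are medians over 4 replicate spots; the RUNX1+ETS1 data were normalised to the RUNX1-only data. The probes sit in constant array flanks that are not printed.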
Regarding GAAAGGGTTCATCCAGGAAACCACAACCCAGTGCCG, the RUNX1 binding intensity was found to be 1440. On the same count and under the same terms, the value for CACTTCCGGGTCGTCAGCTCAGTTCTGCGGTTTCTG was 4240. GAAGCTCCCCAAACAGGATGTGGTTAGGGAGAGGGG displayed an RUNX1 binding intensity of 879. Turning to TTCTTCCGGCAACTGCTGCTGAGGCTGCGGTGGCGG, the RUNX1 binding intensity was 799. CTGCTGCCGCGAACAGGAAACCACTACAATCAGGAG registered an RUNX1 binding intensity of 816. In turn, ACTGAACAAACCGGATGTGGTTGCCACCTGCAATCT showed an RUNX1 binding intensity of 848.

ATCTCCACATCCTCCCCATCGACCGCATGGTTTACC gave an RUNX1 binding intensity of 1970.

The values above are taken from the supplement of paper PMC10681739.
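Wherever RUNX1 binding intensity (PBM fluorescence), RUNX1 alone is given: Full-length recombinant human RUNX1 bound to double-stranded 36-bp genomic probes on a high-density microarray, scored as Alexa488 fluorescence per spot via anti-RUNX1 antibody, median of four replicate spots.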
